Compounds with a hit are over-represented: about 4.1% of the library has one in this group of screens.
DAX1 inh-1 = DAX1 (NR0B1) inhibitors on StAR promoter, primary screen, cell-based, luminescence, SF-1 (NR5A1), full-length DAX-1; HEK293T StAR-luciferase reporter, SF-1/DAX-1 repression relief; inhibition, % at 6.8 µM; 370,000 compounds, 1.1% hits;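 active means inhibition above the mean over all tested compounds plus 3 SD, cut at about 3.6% in these data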;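 further: higher inhibition means more luminescence from relief of DAX-1 repression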
hgDAF-12 ag = H. glycines DAF-12 receptor agonists, primary screen, cell-based, luminescence, HEK293, GAL4 fusion, UAS-luciferase | HEK293 GAL4-hgDAF12 UAS-luciferase reporter, agonist luminescence; normalized to butyrate control | activation, % at 6.8 µM | 370,000 compounds, 1.8% hits | AID 687014, 2013;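 active means activation above a cutoff set at the mean of all screened compounds plus 3 SD, cut at about 10% in these data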
ssDAF12 agonist = S. stercoralis DAF-12 nuclear receptor activators, primary screen, cell-based, luminescence, HEK293, GRIP1 co-expression, lit1-tk-luc; Nuclear hormone receptor DAF-12 (Strongyloides stercoralis); HEK293 ssDAF-12/GRIP1 lit1-tk-luc reporter; % of 3 µM dafachronic acid response; activation, % at 6.8 µM; 370,000 compounds, 1% hits; AID 652126, 2013;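 active means activation above the mean over all tested compounds plus 3 SD, cut at about 0.9% in these data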
hcDAF-12 act = H. contortus DAF-12 nuclear receptor activators, primary screen, cell-based, luminescence, HEK293, lit1-tk-luc reporter. HEK293 hcDAF-12 lit1-tk-luc reporter; 0% DMSO, 100% Δ7-dafachronic acid. activation, % at 6.8 µM. 370,000 compounds, 1.4% hits;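 active means activation above the mean of all tested compounds plus 3 SD, cut at about 5.5% in these data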
DAX1 inh-2 = DAX1 (NR0B1) inhibitors, primary screen, cell-based, HEK293, Gal4-DAX1, luciferase luminescence; 340,000 compounds, 0.99% hits; inhibition, % at 6.75 µM; Nuclear receptor subfamily 0 group B member 1 (Homo sapiens), P51843; HEK293 Gal4-DAX1 luciferase reporter;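 active means inhibition above the mean over all tested compounds plus 3 SD, cut at about 4.2% in these data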;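 further: inhibition shows as a rise in luminescence from relieved DAX1 repression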
Target sequence (P51843 207-470 limits assumed): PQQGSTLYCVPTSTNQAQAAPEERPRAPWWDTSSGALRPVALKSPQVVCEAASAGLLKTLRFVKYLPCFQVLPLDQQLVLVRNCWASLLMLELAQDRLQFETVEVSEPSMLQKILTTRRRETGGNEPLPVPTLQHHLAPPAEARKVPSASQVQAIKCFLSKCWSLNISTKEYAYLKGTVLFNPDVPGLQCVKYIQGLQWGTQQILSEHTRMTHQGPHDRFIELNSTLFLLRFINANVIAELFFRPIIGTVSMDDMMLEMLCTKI
hgDAF12 ag = H. glycines DAF-12 receptor agonists, confirmation, cell-based, luminescence, HEK293, GAL4-LBD fusion | 3,300 compounds, 80% hits | HEK293 GAL4-hgDAF12 luciferase reporter, agonist mode; percent of butyrate response | AID 743050, 2013 | activation, % at 6.8 µM | shares compounds with hgDAF-12 ag;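 active means mean activation over triplicate wells above the hit cutoff derived from the earlier primary screen, cut at about 11% in these data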
LXR ag 2 = LXR agonists, Gal4 luciferase reporter, confirmation, counter-screen for hgDAF-12 agonist project, cell-based, luminescence, HEK293, H. glycines campaign. shares compounds with hgDAF-12 ag. 24 h. activation, % at 6.8 µM. 3,300 tested, under 10 active;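 active means mean activation of the triplicate above a set limit carried over from the primary screen, none filed active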
Of the large screens only hits and unclear results are named; the others gave an inactive call (follow-up assays come after a bar, where shown).

CC(C)Cc1ccc(/C=C/C(=O)NC2CC2)cc1	hgDAF-12 ag 13.3 | hgDAF12 ag 12.2 | LXR ag 2 inactive
Nc1ccccc1Sc1ccc(C(=O)c2ccccc2C(=O)O)cc1[N+](=O)[O-]	none
Cc1cc(NC(=O)CSc2nnc(CNC(=O)c3ccccc3)o2)no1	none
COc1ccc(-c2cc3ccc(O)cc3oc2=O)cc1	hgDAF-12 ag 14 | hgDAF12 ag 14 | LXR ag 2 inactive
O=C(NC(=S)Nc1cccnc1Cl)c1ccco1	none
c1ccn(-c2ccc(-c3noc(CCc4ccncc4)n3)cc2)c1	none (no result: DAX1 inh-2)
CCOC(=O)c1cc(-c2ccc(N)cc2)sc1N	none
Cc1cc(NS(=O)(=O)c2ccc(NC(=O)CSc3nnc(SCc4ccc(Cl)cc4)s3)cc2)nc(C)n1	none (no result: DAX1 inh-2)
CN(C)c1ccc(/C=C2\CCCc3c2nc2ccccc2c3C(=O)O)cc1	hgDAF-12 ag 13, ssDAF12 agonist 1.6, hcDAF-12 act 5.7 | hgDAF12 ag 13 | LXR ag 2 inactive
Cc1ccccc1CNC(=O)C1CCCN(c2ncccn2)C1 (centres undefined)	none (no result: DAX1 inh-2)
O=C1c2ccccc2-c2n[nH]c3cccc1c23	none
O=C1CCc2cc(S(=O)(=O)Nc3ccccc3F)ccc2N1	hgDAF-12 ag 25 | hgDAF12 ag inactive | LXR ag 2 inactive
CCc1ccc2c(c1)[C@H]1OCC[C@H]1[C@@H](c1cccs1)N2	hgDAF-12 ag 14 | hgDAF12 ag 11 | LXR ag 2 inactive
COc1ccc(C2C(C(=O)N3CCN(c4ccccc4Cl)CC3)CC(=O)N2c2ccc(OC)cc2)cc1 (centres undefined)	none (no result: DAX1 inh-2)
Cc1cc(NC(=O)OC2CCCCC2)ccc1[N+](=O)[O-]	hgDAF-12 ag 17 | hgDAF12 ag 14 | LXR ag 2 inactive
O=C(Nc1ccc2c(c1)OCO2)c1n[nH]c(=O)c2ccccc12	hgDAF-12 ag 18 | hgDAF12 ag inactive | LXR ag 2 inactive
O=C(Nc1ccccc1F)c1ccc2sc([C@@H]3O[C@H](CO)[C@H](O)[C@H](O)[C@H]3O)nc2c1	hgDAF-12 ag 14 (no result: DAX1 inh-2) | hgDAF12 ag inactive | LXR ag 2 inactive
O=C(Nc1ccc(N2CCCCC2)cc1)c1cncc(Br)c1	hgDAF-12 ag 15 | hgDAF12 ag 14 | LXR ag 2 inactive
Cc1nc(C(C)NC(=O)c2cc(COc3ccc(C)c(C)c3)on2)c(C)s1 (centres undefined)	hgDAF-12 ag 13.4 | hgDAF12 ag 14.3 | LXR ag 2 inactive
Cc1cc(/C=C2\SC(=S)NC2=O)c(C)n1-c1ccc(O)cc1	hgDAF-12 ag 14 | hgDAF12 ag inactive | LXR ag 2 inactive
O=C(Nc1ccc(N2CCCCC2)cc1)c1ccc(F)cc1F	DAX1 inh-1 3.6, hgDAF-12 ag 13, hcDAF-12 act 5.7 | hgDAF12 ag 17 | LXR ag 2 inactive
Cc1ccc(C2N=C(N)Nc3nc4ccccc4n32)cc1 (centres undefined)	none
COCC(C)N=C1NN=C(c2ccc(NC(C)=O)cc2)CS1 (centres undefined)	none
O=[N+]([O-])c1cccc(CSc2nnc3ccccn23)c1	none
O=C(NCCO)[C@H](Cc1ccccc1)NC1(C(=O)NCCN2CCOCC2)CCCCC1	none (no result: DAX1 inh-1, DAX1 inh-2)
COC(=O)c1sc(NC(=O)COc2ccccc2C)nc1C	none
Cc1cccc(C)c1OCc1cccc(C2Nc3ccccc3C(=O)N2Cc2ccco2)c1 (centres undefined)	none (no result: DAX1 inh-1, DAX1 inh-2)
O=C(O)c1cc(-c2ccc(N3CCOCC3)cc2)nn1-c1ccc(F)cc1F	hgDAF-12 ag 17 | hgDAF12 ag inactive | LXR ag 2 inactive
CCOC(=O)C1C(c2cccs2)NC(=O)NC1(O)C(F)(F)F (centres undefined)	hgDAF-12 ag 24.2 | hgDAF12 ag inactive | LXR ag 2 inactive
CN=c1scc(-c2cccs2)n1/N=C/c1ccc(O)c(O)c1O	hgDAF-12 ag 14, hcDAF-12 act 6.1 | hgDAF12 ag 11 | LXR ag 2 inactive
CCOc1ncccc1C(=O)OCc1ccc(C(=O)OC)cc1	hgDAF-12 ag 15 | hgDAF12 ag 12 | LXR ag 2 inactive
CC(/C=N/NC(=O)CSc1nnc(SCc2ccc(C)cc2)s1)=C\c1ccco1	none (no result: DAX1 inh-2)
c1ccc(Cn2nc(-c3ccccc3)nc2-c2ccccc2)cc1	none
O=C(Cn1cnc2c(oc3nc4c(cc32)CCCC4)c1=O)Nc1ccccc1	none
COc1cccc(/C=C/c2ccccn2)c1O	hgDAF-12 ag 16 | hgDAF12 ag 14 | LXR ag 2 inactive
Cc1ccc(N2C(=O)c3ccc(N)cc3C2=O)cc1	hgDAF-12 ag 16 | hgDAF12 ag 16 | LXR ag 2 inactive
CCCc1cc(=O)n2[nH]c(NCc3c(Cl)cccc3Cl)nc2n1	none
Cc1cc(OCc2cc(C(=O)NC(C)c3cnn(C)c3)no2)cc(C)c1Cl (centres undefined)	hgDAF-12 ag 16.0 | hgDAF12 ag 13.2 | LXR ag 2 inactive
Cc1ccc(/C=C/C(=O)N2CCCC(C)C2)cc1 (centres undefined)	DAX1 inh-1 4.4, hgDAF-12 ag 14.7, ssDAF12 agonist 1.2 | hgDAF12 ag 14.3 | LXR ag 2 inactive
O=C(OC12CCCN(C1)/C(=C/c1ccccc1)C2)c1cccc(F)c1 (centres undefined)	none (no result: DAX1 inh-2)
COc1ccccc1CNC(=O)N1CCC(c2nc3ccc(Cl)cc3[nH]2)CC1	none (no result: DAX1 inh-2)
COc1ccc(C(=O)CSc2nnc(-c3ccc(C(C)(C)C)cc3)n2C)cc1	none (no result: DAX1 inh-2)
COc1ccc(NC(=O)c2cc3ccc(O)cc3o/c2=N\O)cc1	hgDAF-12 ag 17.7, hcDAF-12 act 5.7 | hgDAF12 ag 15.0 | LXR ag 2 inactive
Cc1ccc(NC(=O)c2cc3cccc([N+](=O)[O-])c3[nH]2)cc1	hgDAF-12 ag 13.4, ssDAF12 agonist 1.3 | hgDAF12 ag 18.8 | LXR ag 2 inactive
Fc1ccccc1-c1nc2ccccc2[nH]1	hgDAF-12 ag 15, DAX1 inh-2 4.9 | hgDAF12 ag 12 | LXR ag 2 inactive
COc1ccc(C2CC(c3ccncc3)=NN2c2ccc(S(N)(=O)=O)cc2)cc1 (centres undefined)	hgDAF-12 ag 26.1 | hgDAF12 ag 21.5 | LXR ag 2 inactive
